# In PubChem BioAssay AID1259309 (ICCB-Longwood Screening Facility, Harvard Medical School, 2017):
# Where “and” joins values, the source holds several entries; their conditions need not be identical. Identical values can stand only once. About 1,800 (0.55%) of roughly 330,000 compounds were called active. This is one part of a sample in which actives are shown more often than they occur. Rule as the data show it: active = growth inhibition above about 68%; inactive = the rest.
# Assay: growth inhibition of ugtP-null S. aureus, primary screen, RN4220 ugtP deletion, OD600 (AID 1259309);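 also: plate controls were untreated wells for no effect and antibiotic for full effect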
# Conditions: 16 h, active compounds read high
row,Compound,growth inhibition
1,COc1cccc(-c2nnc(NC(=O)c3ccc(S(=O)(=O)N(CC(C)C)CC(C)C)cc3)o2)c1,100% (active)
2,Cc1cccc(OCC(=O)NC2CC(C)(C)NC(C)(C)C2)c1,-2.79% (inactive)
3,CC1COc2ccccc2N1C(=O)c1ccc(F)cc1 (stereo not given),-0.431% (inactive)
4,Cc1c(CCOC(=O)CC23CC4CC(CC(C)(C4)C2)C3)sc[n+]1Cc1ccc([N+](=O)[O-])cc1,101% (active) and 100% (active)
5,Cn1cncc1C#Cc1c(-c2ccsc2)sc2ccccc12,89% (active)
6,COc1cc(NC=C2CC(=O)NC(C)=C2C#N)cc(OC)c1OC,-2.01% (inactive)
7,CCOC(=O)C1(CCOc2ccccc2)CCN(Cc2cc(OC)cc(OC)c2)CC1,2.42% (inactive)
8,CC(=O)c1ccc(NC(=S)NC(=O)CC(C)C)cc1,29.6% (inactive)
9,CCOc1ccccc1C=NNC(=O)c1nnn(-c2nonc2N)c1CN1CCCCCC1,2.59% (inactive)
10,CCC1CCCCN1C(=O)NC(CCSC)C(=O)OC (stereo not given),7.53% (inactive)
11,O=C(Nc1nnc(C2COc3ccccc3O2)o1)c1ccc(F)cc1 (stereo not given),90.2% (active)
12,COc1ccc2nc(N=C(N)NC(=O)N3c4ccccc4Sc4ccccc43)nc(C)c2c1,-21.3% (inactive)
13,CC(=NNC(=O)CNC(=O)C1COc2ccccc2O1)c1ccc([N+](=O)[O-])cc1 (stereo not given),0.446% (inactive)
14,NCCCCC(C(=O)N1CCNCC1)n1cc(CCC(=O)O)nn1 (stereo not given),3.28% (inactive)
15,Clc1cc(-c2ccc(C=Nn3cnnc3)o2)ccc1Br,-3.77% (inactive)
16,CC(=NNc1nc(-c2ccc(Cl)cc2)cs1)c1cccs1,-2.32% (inactive)
17,CNC(=O)CCCCC(=O)NN=Cc1ccc(Cl)cc1Cl,-1.21% (inactive)
18,CC1(C)c2[nH]c3ccccc3c2CC2C(=O)N(Cc3ccccc3F)C(=O)N21 (stereo not given),2.24% (inactive) and -4.9% (inactive)
19,CC[C@@]12C(=O)N(c3ccccc3)C(=O)N1C(c1cccc(C)c1)C1C(=O)N(Cc3ccccc3)C(=O)C12 (stereo not given in full),3.88% (inactive)
20,C/[N+]([O-])=C\c1ccc([N+](=O)[O-])o1,96.9% (active)
21,CCc1nc(C)ccc1OCC(=O)N(CC)CC,2.97% (inactive)
22,COC(=O)C1=C(C(=O)OC)C2N(C)c3ccccc3[C@@]23CC(CO)N(C(=O)c2cccs2)C3=N1 (stereo not given in full),3.42% (inactive)
23,CC(=O)NC(Cc1ccccc1)C(=O)NC1CCN(c2ncccc2[N+](=O)[O-])CC1 (stereo not given),7.02% (inactive)
24,COc1ccc(CS(=O)/C(Cl)=C(/Cl)C(=O)Nc2ccc(OC)nc2)cc1 (stereo not given),15.9% (inactive)
25,N#C/C(=C(/O)Cc1cccc2ccccc12)c1nc2ccccc2s1,88% (active)
